# Only some compounds are listed: those with a hit (about 5.2% of all), similar ones and a draw of the others.
# Coupling enz – counter-screen for Giardia aldolase inhibitors: coupling enzyme system; activity change, negative = inhibition, % at 58.2 µM, hits read low; 290,000 compounds, 0.67% hits; coupling enzyme system counterscreen, AmpLite Red fluorescence; AID 2472; in the data active means activity change below about -30%
#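 Activity here indicates interference with the coupling reaction, not aldolase inhibition. Compounds at 57.5 uM final met coupling enzymes for 10 min at RT; substrate and AmpLite Red detection followed, with a 525/598 nm fluorescence read after 20 min.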
# Sfp PPTase inh – Sfp phosphopantetheinyl transferase inhibition; Q9F4F7; Biochemical Sfp PPTase activity, qHTS; Potency, µM, for inactives: largest response in the series, negative = inhibition, actives largely listed as inhibitors; 310,000 compounds, 3.5% hits; AID 1490;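 further: the enzyme is Sfp with the accession as filed and its product quenches rhodamine fluorescence; potency means the concentration at half of the fitted maximal effect; 0% = enzyme reaction without inhibitor and -100% = no enzyme wells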
#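 Reaction rates are the 30-min fluorescence difference (ex 525, em 598 nm) in wells containing 15 nM Sfp, 5 uM rhodamine-CoA and 12.5 uM BHQ-2-YbbR at pH 7.6 with 10 mM MgCl2.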
# Tau ThT inhib – inhibitors of human tau fibril formation, thioflavin T binding; P10636; 270,000 compounds, 2.1% hits; recombinant tau K18 P301L, heparin-induced fibrillization, ThT fluorescence; Potency, µM (highest dose often 57.4 µM), for the others: top-dose activity, negative = inhibition, most hits filed as inhibitors; further: potency means the concentration at half of the fitted maximal effect; nearly all actives have a fitted effect of over 55% in size
# Target sequence (P10636 561-689 P618L limits assumed): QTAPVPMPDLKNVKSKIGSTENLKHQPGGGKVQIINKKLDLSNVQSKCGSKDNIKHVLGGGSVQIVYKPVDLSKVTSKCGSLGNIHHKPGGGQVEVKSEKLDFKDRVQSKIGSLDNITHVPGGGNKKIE
#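 Heparin-induced fibrillization of the P301L-mutant K18 repeat-domain fragment of human tau was followed by ThT binding in quantitative high-throughput format.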
# Tau FP inhib – inhibitors of human tau fibril formation. P10636. K18 P301L tau heparin fibrillization, Alexa594 FP, 6 h. Potency, µM (series often up to 57.7 µM), for the others: top-dose activity, negative = inhibition, usual class: inhibitors. 280,000 compounds, 0.39% hits; further: potency means the concentration at half of the fitted maximal effect; nearly all actives have a fitted effect of over 55% in size
#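 Recombinant K18 P301L […], labeled with Alexa 594 at 0.24 uM over 15 uM unlabeled; heparin inducer 20 uM final; 37 C, 6 hr; FP endpoint.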
# Tau fluor counter – counter-screen for tau fibril formation inhibitors; 280,000 compounds, 0.93% hits; tau K18 P301L Alexa594 fluorescence, heparin fibrillization; AID 1463; Potency, µM (top dose mostly 57.7 µM), for inactives: at the highest dose activity change, negative = decrease; further: potency means the concentration at half of the fitted maximal effect; nearly all actives have a fitted effect of over 55% in size
#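 Human tau K18 P301L (15 uM unlabeled, 0.24 uM Alexa 594-labeled) in 100 mM sodium acetate pH 7 with 20 uM heparin, 6 hr at 37 C. ThT 30 uM added, 1 hr ambient; Alexa 594 FP and total fluorescence read at 555/632 nm.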
# * hit, by the source's call; ? = inconclusive; / = no result shown; [ ] = dose if it differs, or a comment. Unless noted, the call rests on the fitted dose curve; in most records, active means well fitted curve in the direction sought with a large enough effect; inconclusive means small, poorly fitted or top-dose-only effect, or another doubt; inactive means no such curve, though single readings can be large; an effect the other way counts as inactive or inconclusive. Unless noted, on the % scale 0 is the no-effect control and ±100 the full control effect.
SMILES,Coupling enz,Sfp PPTase inh,Tau ThT inhib,Tau FP inhib,Tau fluor counter
CCCCCCNC(=O)Nc1ccc(S(=O)(=O)Nc2ccc(CCNC[C@H](O)COc3ccc(O)cc3)cc2)cc1,4,25µM*,?,?,13µM*[quencher]
COc1cccc(C2CC(=O)Nc3c2c(=O)n(C)c2nc4ccccc4n32)c1 (stereo not drawn),/,/,9%,5%,4%
CSc1ccccc1NC(=O)c1noc2c1CCC2,-13,20µM*,?,12%,-28%
CCOc1cc(C2c3c(-c4cc(C)ccc4O)n[nH]c3C(=O)N2CCCOC(C)C)ccc1O (stereo not drawn),/,/,?,4%,?
CN1CC=C2C(C#N)=C(N)C(C#N)(C#N)[C@H](c3cccs3)[C@H]2C1,-8,7%,?,?,-17%
COc1ccc(N2C(=O)[C@@H]3[C@H](C2=O)[C@H]2c4ccccc4C=CN2[C@@H]3C(C)=O)cc1,-42*,-16%,16µM*,?,-27%
CN(C)c1ccc(/C=N/NC(=O)c2ccc(NC(=O)c3ccccc3)cc2)cc1,0,-3%,1.6µM*,3%,?
CCOc1cc(-c2nc3ccccc3s2)ccc1O,0,-11%,?,5%,20µM*[quencher]
Cc1c(C(=O)O)nn(-c2ccccc2)c(=O)c1C#N,-2,0%,-2%,9%,5%
CC1CCCCC1NCC(=O)Nc1ccccc1-c1ccccc1 (stereo not drawn),4,79µM*,-14%,1%,-7%
Cc1ccc(-n2cnc3cc(C(=O)NC4CCCCCC4)ccc32)c(C)c1,/,/,-12%,7%,-12%
OC[C@@H]1OC(O)[C@@H](O)[C@H](O)[C@@H]1O (stereo partly drawn),1,6%,/,/,/
O=S(=O)(Nc1ccc(-n2cccc2)cc1)c1ccc(F)cc1,-1,10%,-1%,-16%,?
O=S(=O)(c1ccc(Br)s1)N1CCN(c2cccc(C(F)(F)F)c2)CC1,/,/,-14%,?,?
Cn1cc(Br)c(NC(=O)/C=C/C(=O)O)n1,1,8.9µM*,-12%,-5%,-1%
CCC(=O)OC1C2CC3=C4CC(=O)OC(c5ccoc5)[C@]4(C)CCC3[C@@](C)(C2=O)C(CC(=O)OC)C1(C)C (stereo partly drawn),0,-1%,-9%,6%,-10%
CCC(C)(C)n1nnnc1C(c1cc2ccc(OC)cc2[nH]c1=O)N1CCc2ccccc21 (stereo not drawn),2,10µM*,?,8%,?
COc1ccc(-n2nc(-c3ccc(C)cc3)c3cnc4cc(F)c(F)cc4c32)cc1,/,/,0%,-1%,3%
COc1cccc(C(=O)Nc2sc3c(c2C(=O)O)CCCC3)c1,-27,-1%,/,/,/
COc1ccc(/C=N/Nc2cc(C)nc3ccc(Br)cc23)cc1,2,56µM*,/,/,/
NC(=S)N/N=C/c1ccccc1[N+](=O)[O-],0,4.5µM*,-7%,-3%,1%
COc1ccc(OC)c(CNS(=O)(=O)c2c(C(=O)N3CCCCCC3)c(C)n(C)c2C)c1,/,/,-7%,-9%,-11%
COc1cc2c(cc1NC(=O)Nc1ccc(C)cc1)oc1ccccc12,-2,?,-4%,-7%,4µM*[quencher]
COc1cccc(CN2CCN(Cc3ccco3)CC2)c1,-2,45µM*,/,/,/
CC(=O)O[C@H]1CC(C)(C)C(=C=C/C(C)=C/C=C/C(C)=C/C=C/C=C(C)/C=C/C=C(\C)C(=O)C[C@@]23O[C@]2(C)C[C@@H](O)CC3(C)C)[C@](C)(O)C1,0,-27%,25µM*,?,-10%
SMILES,Coupling enz,Sfp PPTase inh,Tau ThT inhib,Tau FP inhib,Tau fluor counter
CC1=CN2C(=N)/C(=C/c3ccc(Sc4ccc(C)cc4)o3)C(=O)N=C2S1,0,-13%,7.9µM*,-5%,?
O=C(N/N=C/c1cccnc1)c1ccccc1OCc1ccc(Br)cc1,-38*,?,-2%,4%,8%
COc1ccc2[nH]c(=O)c(CN(C(=O)c3cccc(Cl)c3)c3cccc(C)c3)cc2c1,/,/,?,-5%,-8%
O=S1(=O)CCC(NC(=S)NC2CCS(=O)(=O)C2)C1 (stereo not drawn),2,5%,6%,1%,4%
C=C(C)C1CC=C(C)CC1 (stereo not drawn),/,6%,/,/,/
Cc1ccc(/C=N/c2sc3c(c2C#N)CCCCC3)o1,-10,50µM*,?,0%,-16%
Cc1ccc(-n2nc(C)c3c(C(=O)O)cc(C)nc32)cc1,/,/,6%,0%,7%
COc1ccc2c(c1)[nH]c1c(N3CCN(Cc4ccc5c(c4)OCO5)CC3)ncnc12,-1,-7%,?,4%,16µM*[quencher]
CCOC(=O)OCC1OC(C#Cc2ccccc2)C=CC1OC(=O)OCC (stereo not drawn),4,-2%,?,-23%[11.6 µM],-11%[11.6 µM]
CCOC(=O)Cc1csc(-n2sc3ccccc3c2=O)n1,3,6.3µM*,28µM*,28µM*,?
Fc1ccc(Br)cc1SCCc1ccncc1,2,-27%,/,/,/
COc1ccc(C(=O)Cc2cc(OC)c(OC)cc2[N+](=O)[O-])c(OC)c1,6,14%,-8%,-1%,-9%
COc1cc2[nH]c(Cl)c([N+](=O)[O-])c2cc1OC,-48*,89µM*,14µM*,?,?
Cc1cccc(C2=NN(c3ccc(Br)cc3)[C@@H](C(=O)N3CCOC3=O)[C@@H]2c2ccccc2)c1,-5,30%,-20%,3%,?
COc1cccc(-c2cc(=O)c3ccccc3o2)c1N,-3,-25%,16µM*,0%,?
COc1cccc2c1cc1c(=O)n(CC(=O)NCc3ccco3)nc(C)n12,/,/,-5%,-10%,-7%
Cc1cccc(NC(=S)NNC(=O)COc2ccc(Cl)cc2Cl)c1,8,?,?,-3%,?
O=[N+]([O-])C1=CC=C2C(=NC3(CCCCC3)N2O)C1=NCCO,-53*,40µM*,-15%,-4%,-8%
O=C(NCc1n[nH]c(=S)n1-c1ccc(Cl)c(Cl)c1)c1cccs1,0,89µM*,0%,-1%,-3%
CNCCCNC(=O)c1ccc(/C=N/O)nc1,0,79µM*,-9%,-6%,-3%
Cc1ccc2occ(CC(=O)Nc3ccc(Cl)c(C(F)(F)F)c3)c2c1,/,/,0%,14µM*,?
CN(C)CCN(C(=O)c1ccc(C(=O)c2ccccc2)cc1)c1nc2cc3c(cc2s1)OCCO3,-3,?,/,/,/
CCn1c(O)c(C=Nc2ccccc2)sc1=O,2,17%,-17%,-4%,-11%

# From PubChem
